Unmarked numbers belong to inactive results. No rule for the calls is given here.
Tested on: Aerobactin synthetase IucA (Klebsiella pneumoniae hvKP1)
Assay: IucA enzyme inhibition, primary screen, biochemical, Spectrum library (AID 1346200);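 also: 100% = wells without compound and 0% = wells lacking enzyme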
Conditions: malachite green pyrophosphate, A620, at 8 µM, hits give low values

Structure (SMILES)	activity remaining
C=C[C@@](C)(O)CCC1C(=C)C[C@H](O)C2C(C)(C)CCCC12C (stereo not given in full)	123%
COc1ccc([C@H]2COc3c(ccc(O)c3OC)C2)c(OC)c1O	89.5%
OCCc1ccccc1	117%
CCN(CC)C(=O)N1CCN(C)CC1	118%
Cc1c(C)c2c(c(C)c1O)CCC(C)(COc1ccc(CC3SC(=O)NC3=O)cc1)O2 (stereo not given)	117%
COc1cc(/C=C/C(=O)N2CCC=CC2=O)cc(OC)c1OC	95.4%
O=C(O)[C@H]1/C(=C/CO)O[C@@H]2CC(=O)N21	112%
NC[C@@H]1O[C@H](O[C@@H]2[C@@H](CO)OC(O[C@@H]3[C@@H](O)[C@H](N)C[C@H](N)[C@H]3O[C@H]3O[C@H](CO)[C@@H](O)[C@H](O)[C@H]3N)[C@@H]2O)[C@H](N)[C@@H](O)[C@@H]1O (stereo not given in full)	97.1%
O=C(O)C1CC(C2CCCCN2)CN2CCCCC12 (stereo not given)	115%
CCC[C@H](N[C@@H](C)C(=O)N1[C@H](C(=O)O)C[C@@H]2CCCC[C@@H]21)C(=O)OCC	121%
CCCc1nc(C)c2c(=O)[nH]c(-c3cc(S(=O)(=O)N4CCN(CC)CC4)ccc3OCC)nn12	111%
CCCC1O[C@@H]2CC3C4CCC5=CC(=O)C=CC5(C)C4[C@@H](O)CC3(C)[C@]2(C(=O)CO)O1 (stereo not given in full)	115%
CC1(C)C(=O)CC[C@@]2(C)C1C[C@@H](O)[C@@]1(C)C3=CC(=O)O[C@@H](c4ccoc4)[C@]3(C)CCC21 (stereo not given in full)	111%
O=C(O)CCC(=O)OC[C@@H](NC(=O)C(Cl)Cl)[C@H](O)c1ccc([N+](=O)[O-])cc1	110%
CC(=O)c1cc2c(cc1O)OC(C)(C)C=C2	96.6%
C=CCSCC1Nc2cc(Cl)c(S(N)(=O)=O)cc2S(=O)(=O)N1 (stereo not given)	91.6%
CC1(C)CC23C(=O)CCC(O)C2(C)CCC13 (stereo not given)	113%
CCCc1cc(OC)c2c(c1)OCO2	106%
C=C[C@H]1CN2CC[C@H]1C[C@@H]2[C@H](O)c1ccnc2ccc(OC)cc12	112%
CO[C@@]1(NC(=O)Cc2cccs2)C(=O)N2C(C(=O)O)=C(COC(N)=O)CS[C@@H]21	108%

Structure (SMILES)	activity remaining
CC(=O)NO	103%
CC1=C(C/C=C(\C)CCC[C@H](C)CCC[C@H](C)CCCC(C)C)C(=O)c2ccccc2C1=O	114%
COc1ccc(-c2coc3cc(O)ccc3c2=O)c(OC)c1	111%
COc1cc2c(cc1OC)[C@@H]1C(=O)c3ccc4c(c3O[C@@H]1CO2)C=CC(C)(C)O4	118%
CN(C(=O)C(Cl)Cl)c1ccc(OC(=O)c2ccco2)cc1	96.4%
c1ccc(CN(CC2=NCCN2)c2ccccc2)cc1	120%
O=C(O)c1cc(O)c(O)c(O)c1	117%
COc1ccc(-c2cc(=O)c3c(OC(C)=O)cc(OC(C)=O)cc3o2)cc1	108%
Cc1onc(-c2ccccc2Cl)c1C(=O)N[C@@H]1C(=O)N2[C@@H]1SC(C)(C)[C@@H]2C(=O)O	96.2%
CCc1c2c(nc3ccc(OC(=O)N4CCC(N5CCCCC5)CC4)cc13)-c1cc3c(c(=O)n1C2)COC(=O)[C@]3(O)CC	90%
Cc1cc(CC(=O)O)n(C)c1C(=O)c1ccc(Cl)cc1	77.2%
CC1=NN(c2ccccc2)C(=O)C1	120%
CC(=O)c1c(O)c(C)c(O)c2c1OC1=CC(=O)C(C(C)=O)C(=O)C12C (stereo not given)	94.6%
CC[C@@H](CO)NCCN[C@@H](CC)CO	102%
CC(=O)O[C@H]1C[C@@H](OC(C)=O)C(C)(C)C2C[C@@H](OC(C)=O)[C@]3(C)C([C@H](OC(C)=O)C[C@@]4(C)[C@H](c5ccoc5)OC(=O)[C@H]5O[C@]543)[C@]21C (stereo not given in full)	104%
NC(COCc1ccccc1)C(=O)O (stereo not given)	105%
CCC(/C=C/[C@@H](C)[C@H]1CCC2C3CC=C4C[C@@H](O)CC[C@]4(C)C3CC[C@@]21C)C(C)C (stereo not given in full)	101%
CC(=O)O[C@]1(C(C)=O)CCC2C3C=C(Cl)C4=CC(=O)CC[C@]4(C)C3CC[C@@]21C (stereo not given in full)	130%
COc1c2occc2cc2ccc(=O)oc12	124%
OC/C=C/c1ccc(O)c(O)c1	81.7%

Structure (SMILES)	activity remaining
C[C@@H]1O[C@@H](OC[C@H]2OC(Oc3c(-c4ccc(O)c(O)c4)oc4cc(O)cc(O)c4c3=O)[C@H](O)[C@@H](O)[C@@H]2O)[C@H](O)[C@H](O)[C@H]1O (stereo not given in full)	101%
CC1=CCc2c(cc3oc(C)cc(=O)c3c2O)OC1	120%
COC(=O)C[C@H]1C(C)(C)C2(O)OC34CC2C(=O)[C@]1(C)C3CC[C@]1(C)C4=CC(=O)O[C@H]1c1ccoc1 (stereo not given in full)	105%
CN1CCc2cccc3c2C1Cc1ccc(O)c(O)c1-3 (stereo not given)	87.4%
C=CC(C1=CC(=O)C(OC)=CC1=O)c1ccc(O)cc1 (stereo not given)	120%
COC(=O)C1=CO[C@@H](C)[C@@H]2CN3CC[C@]4(C(=O)Nc5ccccc54)C3CC12 (stereo not given in full)	121%
CCC(=O)O[C@]1(C(=O)CCl)[C@@H](C)CC2C3CCC4=CC(=O)C=C[C@]4(C)[C@@]3(F)[C@@H](O)C[C@@]21C (stereo not given in full)	112%
O=C(O)CC(O)(CC(=O)O)C(=O)O	123%
Cc1cc2cc3c(C)cc(=O)oc3c(C)c2o1	117%
Cc1c(N(C)C)c(=O)n(-c2ccccc2)n1C	123%
CC(=O)O[C@H]1CC[C@@]2(C)C(C[C@H](OC(C)=O)[C@@]3(C)C4=CC(=O)OC(c5ccoc5)[C@]4(C)CCC23)C1(C)C (stereo not given in full)	119%
CC(CCC(=O)O)[C@H]1CCC2C3CC[C@@H]4CCCC[C@]4(C)C3CC[C@@]21C (stereo not given in full)	108%
COc1ccc2c(c1)OC[C@@H](Cc1ccc(OC)c(OC)c1)[C@@H]2O	121%
CCN(CC)CCNC(=O)c1cc(Br)c(N)cc1OC	109%
CCOc1ccc(Cc2nccc3cc(OCC)c(OCC)cc23)cc1OCC	109%
Cc1ccc(C(=O)C(C)CN2CCCCC2)cc1 (stereo not given)	113%
Nc1ccc(C(=O)Oc2ccccc2)c(O)c1	114%
CC(=O)OC[C@H]1O[C@@H](Oc2cc(OC(C)=O)c3c(=O)cc(-c4ccc(OC(C)=O)cc4)oc3c2)[C@H](OC(C)=O)[C@@H](OC(C)=O)[C@@H]1OC(C)=O	92.5%
Cc1ncc(CO)c(CO)c1O	102%
COc1cc(O)c2c(=O)c(O)c(-c3ccc(O)c(O)c3)oc2c1	103%
